Measured values: PubChem BioAssay
Numbered stars: 1 amine (or outer) side, 2 acyl side, 3 side chain; on linkers, the order of the positions; unused ones are H or OH. Bridge positions count the residues as written; N and C are the ends. Square brackets hold non-standard residues; d marks the D form. Peptide text beside a SMILES is read from it. I, II: the chains in the order shown. * marks the point of attachment. ξ: configuration not given here. Actinocin(9to1) = Cc1c2oc3c(C)ccc(C(=O)[*:1])c3nc-2c(C(=O)[*:2])c(N)c1=O; ΔAla(E,3-NHCONH2) = NC(=O)N/C=C(/N)C(=O)O; X1 = NC1=NCCC(C(N[*:1])C(=O)[*:2])N1; Heptanoyl(6-Me) = CC(C)CCCCC(=O)*; NMeV = CN[CH](C(=O)O)C(C)C; ξβ3hOrn = NCCCC(N)CC(=O)*; Orn = NCCC[CH](N)C(=O)O; Dab = NCC[CH](N)C(=O)O; Dap = NC[CH](N)C(=O)O; Sar = CNCC(=O)O

Assay: viability loss with induced miR-34 in A549 – imaging, A549 dox-inducible miR-34, nuclei and caspase counts, primary screen (AID 1347080); also: test concentration not given here
Details: A549 miR-34 inducible, Hoechst nuclei count, 48 h; measured here: total cells without miR-34 induction

| Compound | cell count |
| --- | --- |
| CO/N=C(\C(=O)NC1C(=O)N2C(C(=O)OCOC(=O)C(C)(C)C)=C(/C=C\c3scnc3C)CSC12)c1csc(N)n1 (configuration not stated) | 12800 |
| CC(C)CC1NC(=O)C(CCCN)NC(=O)C(C(C)C)NC(=O)C2CCCN2C(=O)C(Cc2ccccc2)NC(=O)C(CC(C)C)NC(=O)C(CCCN)NC(=O)C(C(C)C)NC(=O)C2CCCN2C(=O)C(Cc2ccccc2)NC1=O (configuration not stated) (cyclo(FPV[Orn]LFPV[Orn]L); configuration not given here) | 2340 |
| CC(=O)OC1CCC2C3CCc4cc(O)ccc4C3CCC12C (configuration not stated) | 9520 |
| O=C1O[C@H](C(O)CO)C(O)=C1O (some centres not stated) | 13100 |
| CO/N=C(/C(=O)N[C@@H]1C(=O)N2C(C(=O)O)=C(CSc3nc(=O)c(O)nn3C)CS[C@H]12)c1csc(N)n1 | 13200 |
| NCCCC(N)CC(=O)NCC1NC(=O)C(CO)NC(=O)C(N)CNC(=O)C(C2CCN=C(N)N2)NC(=O)/C(=C\NC(N)=O)NC1=O (stereo not drawn) (H-[Dap]S[Dap](ξβ3hOrn)[ΔAla(E,3-NHCONH2)][X1]; lactam 1-C; configuration not given here) | 13200 |
| CCCCCCCCCCCCCCCC(=O)O[C@@H]1[C@@H](O)[C@@H](O)C([C@H](NC(=O)[C@@H]2C[C@@H](CCC)CN2C)[C@H](C)Cl)O[C@@H]1SC (some centres not stated) | 13200 |
| CO/N=C(/C(=O)NC1C(=O)N2C(C(=O)OC(C)OC(C)=O)=C(COC(N)=O)CSC12)c1ccco1 (configuration not stated) | 13900 |
| O=C(N[C@@H](CO)[C@H](O)c1ccc([N+](=O)[O-])cc1)C(Cl)Cl | 11600 |
| C[C@]12C=CC(=O)C=C1CCC1C2[C@@H](O)C[C@@]2(C)C1CC[C@]2(O)C(=O)COC(=O)CCC(=O)O (some centres not stated) | 9580 |
| CC1=C(C(=O)O)N2C(=O)[C@@H](NC(=O)C(N)c3ccc(O)cc3)[C@H]2SC1 (some centres not stated) | 12700 |
| CCC(=O)OCC(=O)[C@@]1(OC(=O)CC)[C@@H](C)CC2C3CCC4=CC(=O)C=C[C@]4(C)C3(F)[C@@H](O)C[C@@]21C (some centres not stated) | 8480 |
| C/C=C\C1=C(C(=O)O)N2C(=O)C(NC(=O)C(N)c3ccc(O)cc3)C2SC1 (configuration not stated) | 13100 |
| C[C@H]1CC2C([C@@H](O)C[C@@]3(C)C2CC[C@]3(O)C(=O)COC(=O)CCC(=O)O)[C@@]2(C)C=CC(=O)C=C12 (some centres not stated) | 7910 |
| NCC1CCCCC1CC(=O)O (configuration not stated) | 12700 |
| CC1=C(C(=O)O)N2C(=O)[C@@H](NC(=O)[C@H](N)C3=CCC=CC3)C2SC1 (some centres not stated) | 12400 |

| Compound | cell count |
| --- | --- |
| CC[C@@H]1OC(=O)C[C@@H](O)[C@H](C)[C@@H](O[C@@H]2O[C@H](C)[C@@H](O)[C@H](N(C)C)[C@H]2O)[C@@H](CCN2C[C@H](C)C[C@H](C)C2)C[C@@H](C)C(=O)/C=C/C(C)=C\[C@@H]1CO[C@@H]1O[C@H](C)[C@@H](O)[C@@H](OC)[C@H]1OC | 13600 |
| CCC(C)C1NC(=O)C(CCN)NC(=O)C(NC(=O)C(CCN)NC(=O)C(NC(=O)C(CCN)NC(=O)CCCCC(C)C)C(C)O)CCNC(=O)C(C(C)O)NC(=O)C(CCN)NC(=O)C(CCN)NC(=O)C(C(C)CC)NC1=O (configuration not stated) ({Heptanoyl(6-Me)}-[Dab]T[Dab][Dab][Dab]II[Dab][Dab]T; lactam 4-C; configuration not given here) | 13800 |
| COc1cc(NS(C)(=O)=O)ccc1Cc1c2ccccc2nc2ccccc12 | 4000 |
| CC(CCC(=O)O)[C@H]1CCC2C3C(=O)C[C@@H]4CC(=O)CC[C@]4(C)C3CC(=O)[C@@]21C (some centres not stated) | 12900 |
| CC1C/C=C/C=C/C=C/C=C/C(O[C@@H]2O[C@H](C)[C@@H](O)[C@H](N)[C@@H]2O)CC2OC(O)(CC(O)CC3OC3/C=C/C(=O)O1)CC(O)C2C(=O)O (some centres not stated) | 13800 |
| CC(=O)OCC(=O)[C@@]1(OC(C)=O)[C@@H](C)CC2C3C[C@H](F)C4=CC(=O)C=C[C@]4(C)[C@@]3(F)[C@@H](O)C[C@@]21C (some centres not stated) | 7780 |
| CC(C)c1c(C(=O)c2ccccc2)c(-c2ccccc2)c(-c2ccc(F)cc2)n1CC[C@@H](O)C[C@@H](O)CC(=O)O | 10500 |
| CCC(C)C(=O)O[C@H]1C[C@H](O)C=C2C=C[C@H](C)[C@H](CC[C@@H](O)C[C@@H](O)CC(=O)O)C21 (some centres not stated) | 13500 |
| C#C[C@]1(OC(C)=O)CCC2C3CCC4=C/C(=N/O)CCC4C3CC[C@@]21CC (some centres not stated) | 12700 |
| CC(=O)O[C@]1(C(C)=O)CCC2C3C=C(Cl)C4=CC(=O)CC[C@]4(C)C3CC[C@@]21C (some centres not stated) | 10800 |
| N[C@H](Cc1cc(I)c(Oc2ccc(O)c(I)c2)c(I)c1)C(=O)O | 12400 |
| COCC1=C(C(=O)OC(C)OC(=O)OC(C)C)N2C(=O)[C@@H](NC(=O)/C(=N/OC)c3csc(N)n3)[C@H]2SC1 (some centres not stated) | 13100 |
| CCCCCCCCCCC[C@@H](C[C@H]1OC(=O)[C@H]1CCCCCC)OC(=O)[C@@H](CC(C)C)NC=O | 13000 |
| Cc1c2oc3c(C)ccc(C(=O)OC(C)C4NC(=O)C(C(C)C)N(C)C(=O)CN(C)C(=O)C5CCCN5C(=O)C(C(C)C)NC4=O)c3nc-2c(C(=O)OC(C)C2NC(=O)C(C(C)C)N(C)C(=O)CN(C)C(=O)C3CCCN3C(=O)C(C(C)C)NC2=O)c(N)c1=O (configuration not stated) (I: cyclo([Sar][NMeV]TVP) / II: cyclo([Sar][NMeV]TVP); linker I:3-II:3 via Actinocin(9to1); configuration not given here) | 2920 |
| OC[C@H]1OC([S-])[C@H](O)[C@@H](O)[C@@H]1O.[Au+] (some centres not stated) | 10700 |
| NC(Cc1c[nH]c2ccccc12)C(=O)O (configuration not stated) | 12700 |
